Records with an inconclusive call do not appear. Unmarked numbers belong to inactive results. The source made the active and inactive calls. Calls come from the whole dose curve; as a rule, active = well fitted cell-killing curve with a large enough effect in the repeat runs; inconclusive = weak or mixed curves, or effect the other way; inactive = flat fitted curve, though single readings scatter.

The values that follow come from PubChem BioAssay (Tox21).

Assay [1] in a line: cAMP Responsive Elements (CRE) small molecule antagonists, cell-based qHTS assay: qHTS cell viability counter screen (AID 2060913). Note: nearly all actives have a fitted effect of over 40% in size. The essentials:
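Viability of NKH477-stimulated (0.25 uM final) CRE-bla HEK293T cells is measured by CellTiter-Glo luminescence following 3 hrs compound exposure at 37 C.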
(Quantitative high-throughput screening tests each substance at several concentrations.)

The nature of assay [2]: cAMP Responsive Elements (CRE) small molecule agonists, cell-based qHTS assay: qHTS cell viability counter screen (AID 2060914). Note: nearly all actives have a fitted effect of over 50% in size. The method, boiled down: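 HEK 293T CRE-bla; DMEM + 10% dialyzed FBS, 25 mM HEPES; 18 h pre-incubation; compound 3 h, 37 °C/5% CO2; CellTiter-Glo added after reporter read; luminescence after 30 min RT.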
% is set by controls: 0 for no effect and ±100 for the full control effect; potency is the fitted concentration of half-maximal effect.

As for `C=C(C)C(=O)OCCCCCCCCCCCCCCCCCC`, in assay [1], the viability change, negative = cytotoxic was 12.4% [at 18.9 µM]. Besides, in assay [2], the activity change, negative = cytotoxicity is 2.15% [at 18.9 µM].
For the compound `O=C(O)Cc1cc(I)c(Oc2ccc(O)c(I)c2)c(I)c1`, the Potency entry in assay [1] and in assay [2] was “inactive” in each case.
`CCCCCCCC(=O)OCC`: the Potency result in assay [1] and in assay [2] was “inactive” throughout.
As for `Cc1c(I)c(=O)n(-c2ccccc2)n1C`, the Potency result in assay [1] and in assay [2] was “inactive” throughout.
`CCN(CC)c1cccc(O)c1`: the Potency entry in assay [1] and in assay [2] was “inactive” each time.
In the case of `OC/C(Br)=C(\Br)CO`, the Potency entry in assay [1] and in assay [2] was “inactive” each time.
`Cc1ccc(C)c(C)c1`: the Potency result in assay [1] and in assay [2] was “inactive” in each case.
Take `CC(C)=CCOc1ccc(/C=C/C(=O)c2ccc(OCC=C(C)C)cc2OCC(=O)O)cc1`: the Potency entry in assay [1] and in assay [2] was “inactive” throughout.
Turning to `O=CC1CC1`, the Potency entry in assay [1] and in assay [2] was “inactive” throughout.
For the compound `CC(=O)c1c(C)cc(C(C)(C)C)cc1C`, the Potency entry in assay [1] and in assay [2] was “inactive” in each case.
For `CCOC(=O)N1CCC(Nc2ccc(Cl)cc2N)CC1`, the Potency result in assay [1] and in assay [2] was “inactive” throughout.
With `CC(C)c1cccc(O)c1`, the Potency entry in assay [1] and in assay [2] was “inactive” throughout.
With `O`, the Potency entry in assay [1] and in assay [2] was “inactive” throughout.
Take `C=C1CC/C=C(\C)CC[C@@H]2[C@@H]1CC2(C)C`: the Potency result in assay [1] and in assay [2] was “inactive” in each case.
As to `Cc1cc2c(cc1S(N)(=O)=O)S(=O)(=O)CCC2`, the Potency result in assay [1] and in assay [2] was “inactive” each time.
In the case of `CC1=C(CC(=O)O)c2cc(F)ccc2/C1=C\c1ccc(S(C)(=O)=O)cc1`, the Potency result in assay [1] and in assay [2] was “inactive” each time.
Regarding `CCCCCCCCC1CCC(=O)O1` (stereo not given), the Potency result in assay [1] and in assay [2] was “inactive” each time.
With `Nc1cc([N+](=O)[O-])ccc1Cl`, the Potency result in assay [1] and in assay [2] was “inactive” in each case.
On to `CN/C(=C\[N+](=O)[O-])NCCSCc1csc(CN(C)C)n1`, for which the Potency entry in assay [1] and in assay [2] was “inactive” each time.
For `CCCCOc1ccc(C(=O)CCN2CCCCC2)cc1`, the Potency entry in assay [1] and in assay [2] was “inactive” each time.
On to `CC(CC=O)CC(C)(C)C` (stereo not given), for which the Potency entry in assay [1] and in assay [2] was “inactive” throughout.
As for `C=CC(=O)Nc1cc2c(Nc3ccc(F)c(Cl)c3)ncnc2cc1OCCCN1CCOCC1`, the Potency result in assay [1] and in assay [2] was “inactive” each time.
`O=c1[nH]cc(F)c(=O)[nH]1`: the Potency entry in assay [1] and in assay [2] was “inactive” each time.
As to `Nc1cccc(N)c1`, the Potency result in assay [1] and in assay [2] was “inactive” throughout.
For the compound `CCCOCCC`, the Potency result in assay [1] and in assay [2] was “inactive” throughout.
For `NC(=O)N/N=C/c1ccc([N+](=O)[O-])o1`, the Potency result in assay [1] and in assay [2] was “inactive” in each case.
Take `CCC[C@@H]1C[C@@H](C(=O)N[C@@H]([C@H]2O[C@H](SC)[C@H](O)[C@@H](O)[C@H]2O)[C@@H](C)O)N(C)C1`: the Potency result in assay [1] and in assay [2] was “inactive” each time.
Regarding `NO`, the Potency entry in assay [1] and in assay [2] was “inactive” in each case.
Take `CCCCCCCCCCn1cc[n+](CCCCCCCCCC)c1C`: the Potency in assay [1] was 24.4 µM (active); in assay [2], 48.6 µM (active).
In the case of `Cc1cccc(C)c1NC(=O)CC12CCCN1CCC2`, the Potency entry in assay [1] and in assay [2] was “inactive” each time.
On to `CC1CCC(CO)CC1` (stereo not given), for which the Potency entry in assay [1] and in assay [2] was “inactive” each time.
For `OB(O)O`, the Potency result in assay [1] and in assay [2] was “inactive” in each case.
Turning to `C=CCON/C(CCC)=C1\C(=O)CC(C)(C)C(C(=O)OC)=C1O`, the Potency entry in assay [1] and in assay [2] was “inactive” throughout.
Turning to `CCCc1cc(=O)[nH]c(=S)[nH]1`, the Potency result in assay [1] and in assay [2] was “inactive” throughout.
Regarding `CC(C)Nc1nc(N)nc(Cl)n1`, the Potency entry in assay [1] and in assay [2] was “inactive” each time.
`O=C(c1ccc(Cl)cc1)c1ccc(Cl)cc1`: the Potency result in assay [1] and in assay [2] was “inactive” each time.
In the case of `Cc1ccc2ccc(Cl)cc2n1`, the Potency result in assay [1] and in assay [2] was “inactive” in each case.
`OCCC(F)(F)C(F)(F)C(F)(F)C(F)(F)C(F)(F)C(F)(F)C(F)(F)C(F)(F)F`: the Potency entry in assay [1] and in assay [2] was “inactive” in each case.
On to `CC(C)C(=O)OCCc1ccccc1`, for which the Potency entry in assay [1] and in assay [2] was “inactive” throughout.
In the case of `O=c1cccccc1O`, the Potency entry in assay [1] and in assay [2] was “inactive” throughout.
In the case of `CCOc1ccc(C(=O)OCCN(CC)CC)cc1`, the Potency result in assay [1] and in assay [2] was “inactive” throughout.
Turning to `CCCCCCCCCCCCCCC1CO1` (stereo not given), the Potency result in assay [1] and in assay [2] was “inactive” each time.
With `C=C(C)OC(C)=O`, the Potency entry in assay [1] and in assay [2] was “inactive” each time.
`CC(CCC(=O)O)(c1ccc(O)cc1)c1ccc(O)cc1`: the Potency result in assay [1] and in assay [2] was “inactive” throughout.
Turning to `CC(=O)OCC(=O)NCCCOc1cccc(CN2CCCCC2)c1`, the Potency result in assay [1] and in assay [2] was “inactive” each time.
Take `O=C(O)c1cc(-c2ccccc2)nc2ccccc12`: the Potency result in assay [1] and in assay [2] was “inactive” in each case.
In the case of `CN(C)CCOC(C)(c1ccccc1)c1ccccn1` (stereo not given), the Potency result in assay [1] and in assay [2] was “inactive” throughout.
With `O=c1[nH]c(=O)c2cn[nH]c2[nH]1`, the Potency result in assay [1] and in assay [2] was “inactive” throughout.
In the case of `O=c1[nH]c(=O)n([C@H]2CCCO2)cc1F`, the Potency entry in assay [1] and in assay [2] was “inactive” each time.
In the case of `Cc1ccc(OC(=O)c2ccccc2O)cc1`, the Potency entry in assay [1] and in assay [2] was “inactive” throughout.
With `O=S(=O)(O)c1ccc2ccccc2c1`, the Potency entry in assay [1] and in assay [2] was “inactive” each time.
As for `Cc1nccn1CC1CCc2c(c3ccccc3n2C)C1=O` (stereo not given), the Potency entry in assay [1] and in assay [2] was “inactive” each time.
Turning to `CCCCCC[C@@H](O)C/C=C\CCCCCCCC(=O)O`, the Potency entry in assay [1] and in assay [2] was “inactive” each time.
`CCCOC(=O)c1cc(O)c(O)c(O)c1`: the Potency result in assay [1] and in assay [2] was “inactive” each time.
Regarding `CC1=C(O)C(=O)CO1`, the Potency entry in assay [1] and in assay [2] was “inactive” in each case.
With `CC(C)CC(=O)CC(C)C`, the Potency result in assay [1] and in assay [2] was “inactive” in each case.
Take `NS(=O)(=O)Cc1noc2ccccc12`: the Potency entry in assay [1] and in assay [2] was “inactive” throughout.
Take `CCC(C)OC(=O)N1CCCCC1CCO` (stereo not given): the Potency result in assay [1] and in assay [2] was “inactive” in each case.
As to `CCCC(CCC)C(=O)O`, the Potency entry in assay [1] and in assay [2] was “inactive” in each case.
Consider `CC(=O)[C@]1(O)Cc2c(O)c3c(c(O)c2[C@@H](O[C@H]2C[C@H](N)[C@H](O)[C@H](C)O2)C1)C(=O)c1ccccc1C3=O`, for which the Potency result in assay [1] and in assay [2] was “inactive” in each case.
